Screening data: PubChem BioAssay, several laboratories
An excerpt weighted towards active compounds, which were near 4.1% of everything screened.
hcDAF-12 act: H. contortus DAF-12 nuclear receptor activators, primary screen, cell-based, luminescence, HEK293, lit1-tk-luc reporter; HEK293 hcDAF-12 lit1-tk-luc reporter; 0% DMSO, 100% Δ7-dafachronic acid; activation, % at 6.8 µM; 370,000 compounds, 1.4% hits; AID 652067, 2013;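 active = activation above the mean of all tested compounds plus 3 SD, cut at about 5.5% in these data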
ssDAF-12 act: S. stercoralis DAF-12 nuclear receptor activators, primary screen, cell-based, luminescence, HEK293, GRIP1 co-expression, lit1-tk-luc; 370,000 compounds, 1% hits; AID 652126, 2013; HEK293 ssDAF-12/GRIP1 lit1-tk-luc reporter; % of 3 µM dafachronic acid response; Nuclear hormone receptor DAF-12 (Strongyloides stercoralis); activation, % at 6.8 µM;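 active = activation above the mean over all tested compounds plus 3 SD, cut at about 0.9% in these data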
DAX1 inh-1: DAX1 (NR0B1) inhibitors, primary screen, cell-based, HEK293, Gal4-DAX1, luciferase luminescence; 340,000 compounds, 0.99% hits; HEK293 Gal4-DAX1 luciferase reporter; inhibition, % at 6.75 µM; AID 504766, 2011;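 active = inhibition above the mean over all tested compounds plus 3 SD, cut at about 4.2% in these data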;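 also: inhibition shows as a rise in luminescence from relieved DAX1 repression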
Target sequence (P51843 207-470 limits assumed): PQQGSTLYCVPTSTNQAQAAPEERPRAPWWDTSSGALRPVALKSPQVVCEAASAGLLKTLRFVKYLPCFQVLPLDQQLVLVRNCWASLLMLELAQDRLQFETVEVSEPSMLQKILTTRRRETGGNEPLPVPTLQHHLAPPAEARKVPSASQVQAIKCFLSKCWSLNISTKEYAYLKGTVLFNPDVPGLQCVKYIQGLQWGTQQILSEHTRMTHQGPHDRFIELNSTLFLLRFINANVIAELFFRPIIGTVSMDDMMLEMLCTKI
hgDAF12 agonist: H. glycines DAF-12 receptor agonists, primary screen, cell-based, luminescence, HEK293, GAL4 fusion, UAS-luciferase. HEK293 GAL4-hgDAF12 UAS-luciferase reporter, agonist luminescence; normalized to butyrate control. activation, % at 6.8 µM. AID 687014, 2013. 370,000 compounds, 1.8% hits;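 active = activation above a cutoff set at the mean of all screened compounds plus 3 SD, cut at about 10% in these data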
PolyA inhibitor: polyadenylation inhibitors in yeast reporter cells, primary screen, luminescence, S. cerevisiae; activity score, % at 12 µM; 300,000 compounds, 0.02% hits; S. cerevisiae SKY197-pL101 polyadenylation reporter, beta-gal luminescence; efflux-impaired pdr1/pdr3 knockout yeast; score 100 = 6 SD above DMSO; AID 1875, 2009;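 active = lowest replicate activity score at least 50, where 100 means six control SD above control mean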;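 also: yeast exposed to compound for 9 h at 30 °C; higher score means more reporter readthrough which indicates perturbed polyadenylation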
DAX1 inh-2: DAX1 (NR0B1) inhibitors on StAR promoter, primary screen, cell-based, luminescence, SF-1 (NR5A1), full-length DAX-1; HEK293T StAR-luciferase reporter, SF-1/DAX-1 repression relief; inhibition, % at 6.8 µM; 370,000 compounds, 1.1% hits; AID 652010, 2013;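 active = inhibition above the mean over all tested compounds plus 3 SD, cut at about 3.6% in these data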;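 also: higher inhibition means more luminescence from relief of DAX-1 repression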
Of the large screens only hits and unclear results are named; the others gave an inactive call.

COC(=O)[C@]12C[C@H](CC(=O)N3CCN(C(=O)C4CC4)CC3)C(=O)N(Cc3ccc(Cl)cc3Cl)C1=C[C@H](C(C)C)O[C@@H]2C1CC1	none (no result: DAX1 inh-1, PolyA inhibitor)
CC1CC(C)CN(C(=O)CSc2nnc(-c3ccco3)o2)C1 (stereo not given)	DAX1 inh-1 4.8
CC(=O)OC[C@]12CC[C@H]3[C@@](C)(CC[C@H]4C(C)(C)CCC[C@]34C)[C@@H]1CC(C1=CC(=O)OC1O)O2 (stereo not given in full)	none (no result: DAX1 inh-1, PolyA inhibitor)
O=C(NCCC1=CCCCC1)NC1CCCCC1	hgDAF12 agonist 10.6
C/C(Cn1cnc([N+](=O)[O-])n1)=N\NC(=O)c1ccccc1	DAX1 inh-1 4.3
Cc1c(C(=O)Nc2ccccc2)cnn1-c1ccccc1	none
CC1=NN(C(=O)c2ccccc2F)C(O)(c2ccc(Cl)cc2)C1 (stereo not given)	DAX1 inh-1 6.2
Nc1nc2c(ncn2[C@@H]2O[C@H](C(=O)N[C@H](Cc3ccccc3)C(=O)NCc3ccc4c(c3)OCO4)[C@@H](O)[C@H]2O)c(=O)[nH]1	none (no result: DAX1 inh-1, PolyA inhibitor)
O=C(NCCc1ccccc1)O[C@H]1CC[C@@]23CCCN2C(=O)CCC[C@H]3C1	none (no result: DAX1 inh-1, PolyA inhibitor, DAX1 inh-2)
Cc1ccc(NC(=O)c2cc(Cl)nc3ccccc23)cc1	none
Cc1ccc(OC2CCN(C(=O)[C@@H](Cc3ccccc3)NC(=O)[C@H]3O[C@@H](n4ccc(=O)[nH]c4=O)[C@H](O)[C@@H]3O)CC2)cc1	none (no result: DAX1 inh-1, PolyA inhibitor)
Cc1cc(C(=O)NCC(=O)O)c(C)o1	none
CC(/C=N/NC(=O)CSc1nc2ccccc2n1C)=C\c1ccco1	hcDAF-12 act 6.0
CN1c2ccccc2C(=O)NC1c1ccc(Cl)cc1 (stereo not given)	none
COc1ccc(N/N=C(\C#N)C(=N)N2CCCCC2)cc1	DAX1 inh-1 6.4
CCSc1ccccc1C(=O)Nc1cccnc1	DAX1 inh-1 4.7
N/C(=N\OC(=O)c1ccc(Cl)cc1)c1cccnc1	none
COc1cccc(/C=C/C(=O)OCC(=O)c2c[nH]c3ccccc23)c1OC	none
CCc1ccc2nc(NC(=O)c3ccc(N4C(=O)CCC4=O)cc3)sc2c1	DAX1 inh-1 4.4
CC(=O)Nc1ccc(N=Nc2ccc(O)cc2)cc1	hgDAF12 agonist 12
CCc1cc2c(NC(Cc3c[nH]c4ccccc34)C(=O)O)nc(C)nc2s1 (stereo not given)	none
CC(=O)OCC(=O)c1c[nH]c2ccccc12	ssDAF-12 act 1.1
COC(=O)[C@]12C[C@H](CC(=O)N3CCCCC3)C(=O)N(Cc3ccc(Cl)cc3Cl)C1=C[C@H](C(C)C)O[C@@H]2C1CC1	none (no result: DAX1 inh-1, PolyA inhibitor)
COc1ccc(NC(=O)C=C(C)C)cc1Cl	DAX1 inh-2 4.2
CC(C)(C)S(=O)N1C[C@@H]2CC(=O)C=C2[C@H]1CCO (stereo not given in full)	none (no result: DAX1 inh-1, PolyA inhibitor)
COc1ccc(NC(=O)Nc2nnc(-c3cccs3)s2)cc1	none
O=C(CN1CCCCCC1)Nc1ccccc1F	none
O[C@@H]1CN(CC2CCCCC2)[C@@H](c2ccccc2)C[C@H]1n1cc(C2CC2)nn1	none (no result: PolyA inhibitor)
CN1CCc2c(sc(/N=C/c3c[nH]c4ccccc34)c2C(N)=O)C1	hcDAF-12 act 5.9 (no result: DAX1 inh-1)
COc1ccc(-c2csc(NC(=O)C3=COCCO3)n2)c(OC)c1	DAX1 inh-2 3.9
COc1cccc(-c2nnc(SCC(=O)N3CC(C)CC(C)C3)o2)c1 (stereo not given)	DAX1 inh-1 6.7
CC1(C)C2CC[C@]3(C)C(CC=C4[C@@H]5C[C@@](C)(CO)[C@@H](O)C[C@]56C[C@@H](OC6=O)[C@]43C)[C@@]2(C)CC[C@@H]1O (stereo not given in full)	DAX1 inh-1 5.5
